# This is one part of a sample in which hits are shown more often than they occur.
# ALOX15B inhib = blocks human 15-lipoxygenase 2 activity; 110,000 tested, 0.56% active; purified 15hLO-2, xylenol orange hydroperoxide absorbance; Potency, µM (titrated, usually from 57.1 µM), for inactives: at the top dose activity change, negative = inhibition, actives largely listed as inhibitors; AID 881; O15296; further: nearly all actives have a fitted effect of over 60% in size
# Target sequence (O15296 whole entry, looked up): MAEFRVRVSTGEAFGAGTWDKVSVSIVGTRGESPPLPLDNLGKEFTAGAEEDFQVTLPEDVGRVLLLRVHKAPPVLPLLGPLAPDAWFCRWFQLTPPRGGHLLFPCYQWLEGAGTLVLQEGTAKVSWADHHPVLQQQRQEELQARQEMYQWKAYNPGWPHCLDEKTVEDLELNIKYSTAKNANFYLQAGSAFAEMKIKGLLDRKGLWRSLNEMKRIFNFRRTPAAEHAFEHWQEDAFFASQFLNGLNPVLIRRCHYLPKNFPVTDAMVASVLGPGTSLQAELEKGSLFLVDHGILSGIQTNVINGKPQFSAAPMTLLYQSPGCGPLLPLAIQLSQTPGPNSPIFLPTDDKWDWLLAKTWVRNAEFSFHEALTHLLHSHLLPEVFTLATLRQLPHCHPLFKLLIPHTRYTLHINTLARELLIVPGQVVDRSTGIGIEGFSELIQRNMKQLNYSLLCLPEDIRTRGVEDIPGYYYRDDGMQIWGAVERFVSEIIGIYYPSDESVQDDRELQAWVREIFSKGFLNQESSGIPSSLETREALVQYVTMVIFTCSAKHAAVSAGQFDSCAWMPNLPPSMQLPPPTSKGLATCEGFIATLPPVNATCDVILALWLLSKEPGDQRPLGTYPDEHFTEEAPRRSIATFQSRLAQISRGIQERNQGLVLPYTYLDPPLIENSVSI
#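 Purified human 15hLO-2 (50 nM final) preincubated with compounds 15 min at room temperature in 25 mM Hepes pH 7.5, 0.01% Triton X-100, then 45 uM arachidonic acid added for 90 min; hydroperoxide detected via ferrous/xylenol orange, 573/405 nm absorbance ratio.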
# ALOX15 inhib = 15-hLO (ALOX15) enzyme inhibition; P16050; purified 15hLO-1, xylenol orange hydroperoxide absorbance; Potency, µM (highest dose often 57.1 µM), inactives show at the highest dose activity change, negative = inhibition, actives largely listed as inhibitors; 74,000 tested, 1.4% active; further: nearly all actives have a fitted effect of over 55% in size
#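 Inhibition is scored from a chromogenic endpoint. After 15 min enzyme-compound contact, arachidonic acid (50 uM final) reacts 6 min with 40 nM 15hLO-1 at room temperature, then Fe-XO reagent is added for 30 min and absorbance ratio recorded.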
# Numbers without * were called inactive; ? = inconclusive; / = not tested or not shown; [ ] = another dose, or the depositor's remark. The call rests on the fitted dose curve; in most records, active means well fitted inhibition curve with a large enough effect; inconclusive means small, poorly fitted or top-dose-only effect; inactive means no such curve, though single readings can be large or run the other way. On the % scale 0 is the no-effect control and ±100 the full control effect; potency means the concentration at half of the fitted maximal effect.
SMILES,ALOX15B inhib,ALOX15 inhib
COc1ccccc1N1C(=O)CC(Nc2ccc(N3CCOCC3)cc2)C1=O (configuration not stated),-6%,13µM*
O=c1c(CCc2ccccc2)nc2cnc(Oc3ccccc3)nc2n1C1CC1,-5%,-16%
NC(=S)c1ccc[n+]([C@@H]2O[C@@H](COP(=O)([O-])OP(=O)(O)OC[C@@H]3O[C@@H](n4cnc5c(N)ncnc54)[C@@H](OP(=O)(O)O)[C@H]3O)[C@@H](O)[C@H]2O)c1,11%,?
CCOC(=O)N1CCN(c2cc3[nH]c(=S)[nH]c3cc2F)CC1,-22%,?
COCCn1c(=O)c(-c2ccc(Cl)cc2)nc2cnc(N3CCNCC3)nc21,23%,?
Cc1ccc2ccc(C(Nc3ccccn3)c3ccccc3)c(O)c2n1 (configuration not stated),55%,/
CN(C)/C=C1/C=C(c2ccccc2)OC1=O,-21%,/
COc1ccc(CNc2ccnc(-c3ccc4c(c3)OCO4)n2)c(OC)c1,6%,?
CCc1cccc(CC)c1NC(=O)C1CC(=O)N(c2ccc3c(c2)OCCO3)C1 (configuration not stated),-6%,/
COc1ccc(OC)c2c(=S)c3ccccc3[nH]c12,-7%,10µM*
COc1ccc(-n2c(Cc3cccn3C)nnc2SCC(=O)Nc2nc(C)cs2)cc1,/,-28%
Cc1cnc(CNc2ncnc3ccc(-c4ccc(N(C)C)cc4)cc23)cn1,-1%,?
Cc1noc(C)c1-c1cc(NC2CC2)ncn1,3%,?
COc1ccc(COC(=O)N/N=C2/C[C@@H](O)[C@@H](O)[C@@H]3[C@@H]4C(=O)N(Cc5ccccc5)C(=O)[C@H]4CC[C@@H]23)cc1,/,3%[11.4 µM]
O=C(Nc1cccc(Br)c1)c1ccn[nH]1,-4%,10µM*
COC(=O)C1C(O)CC[C@@H]2CN3CCc4c([nH]c5ccccc45)C3C[C@@H]12 (some centres not stated),4%,7%
Cc1cc(=O)n2nc(-c3ccccc3)sc2n1,2%,4%
N#CC(c1nc2ccccc2nc1N1CCCC1)S(=O)(=O)c1cccs1 (configuration not stated),?,10µM*
O=C(/C=C/c1ccc(O)c(O)c1)OC1C[C@](O)(C(=O)O)C[C@@H](O)[C@H]1O (some centres not stated),2%,-17%
COc1ccc(CNc2ccnc(-c3ccccc3C(F)(F)F)n2)c(OC)c1,16%,?
O=C1CC(N2CCN(C/C=C/c3ccccc3)CC2)C(=O)N1Cc1cccs1 (configuration not stated),7%[2.29 µM],-2%
CC(C)=CCC/C(C)=C/C=O,2%,-15%
Oc1ccc(N=Cc2ccc(O)c(O)c2)cc1,/,13µM*
CSc1ccc([C@H]2CN3CCC[C@H]3c3ccccc32)cc1,37%[0.0915 µM],/
Cc1ccc2c(c1)N(CC(=O)NCC1COc3ccccc3O1)C(=O)CO2 (configuration not stated),/,-5%
SMILES,ALOX15B inhib,ALOX15 inhib
COC(=O)NC(/C(C(=O)OC)=C(\C)NCc1ccccc1)c1cccc(C)c1 (configuration not stated),/,0%[11.4 µM]
CCC(C)C1NC(=O)C(CCNCS(=O)(=O)O)NC(=O)C(NC(=O)C(CCNCS(=O)(=O)O)NC(=O)C(NC(=O)C(CCNCS(=O)(=O)O)NC(=O)CCCCC(C)C)C(C)O)CCNC(=O)C(C(C)O)NC(=O)C(CCNCS(=O)(=O)O)NC(=O)C(CCNCS(=O)(=O)O)NC(=O)C(C(C)CC)NC1=O (configuration not stated),4µM*,3.2µM*
CCOC(=O)C1=NN(c2ccccc2)C(=O)/C1=C\c1ccc(N(C)C)cc1,6%,/
COC(=O)c1ccccc1N/C=C1\CCc2c(c(C)nn2-c2ccccn2)C1=O,2.5µM*,/
CCOC(=O)C1CSC(Cc2ccc(OCc3ccc([N+](=O)[O-])cc3)cc2)N1 (configuration not stated),9%,?
O=C(O)CCc1ccc(-c2ccccc2)n1CC(=O)O,7%[2.29 µM],-14%
Cc1ccc(Oc2ccc(NC(=O)c3ccco3)cc2)cc1,16%,?
O=c1cc(-c2ccccc2O)oc2cc(O)ccc12,-28%,?
Oc1ccc(Cc2nccc3cc(O)c(O)cc23)cc1O,-27%[11.4 µM],?
c1ccc(-c2ccc(-c3ccc(C4=NCCN4)cc3)o2)cc1,4%[11.4 µM],-6%[11.4 µM]
CN1/C(=C/C=N/n2cnnc2)C(C)(C)c2ccccc21,-2%[2.29 µM],25µM*
CC(=O)NC1C(OCCOc2ccc(Cl)cc2Cl)OC(COC(C)=O)C(OC(C)=O)C1OC(C)=O (configuration not stated),-2%,/
COc1cc([C@H]2c3cc4c(cc3[C@@H](O[C@H]3O[C@H]5CO[C@@H](C)O[C@H]5[C@@H](O)[C@@H]3O)[C@@H]3COC(=O)[C@H]23)OCO4)cc(OC)c1O,7%[25.6 µM],4%[25.6 µM]
CCc1nn2cc(-c3ccccc3)nc2s1,6%,10µM*
CCOc1ccccc1OCc1nn2c(COc3ccccc3)nnc2s1,-17%,3.2µM*
COCC(=O)Nc1cccc(Br)c1,2%,-1%
CC(C)COC(=O)NCC12C=CC(O1)C1C(=O)N(c3ccc(Cl)cc3)C(=O)C12 (configuration not stated),?,-15%
O=C(O)c1cnc2ccccc2n1,8%,20µM*
Cc1c(Cl)cccc1NC(=O)c1cc(-c2ccc(O)cc2)on1,/,-16%
CCc1cc(=O)oc2cc(C)c(CN3CCCC(C)C3)c(O)c12 (configuration not stated),-26%,/
O=C(O)C(=O)/C=C(\O)c1ccc(Br)cc1,28%[11.4 µM],6%[11.4 µM]
CCOc1ccc2nc(NC(=O)C(CCSC)NS(=O)(=O)c3cccs3)sc2c1 (configuration not stated),-16%,16µM*
O=C(O)c1ccc2c3c(cccc13)C(=O)N(c1ccccc1O)C2=O,/,2%
CCOC(=O)CCN1C(=O)[C@H]2[C@H]3[C@H](O)[C@H](O)C/C(=N/OCc4ccccc4)[C@@H]3CC[C@@H]2C1=O,/,1%[11.4 µM]
COC(=O)c1ccc(C(NC(=O)OCc2ccccc2)/C(=C/[C@@H](C)C(=O)NCc2ccc(-c3ccccc3)cc2)c2cccnc2)cc1 (some centres not stated),24%,-5%
SMILES,ALOX15B inhib,ALOX15 inhib
CNC(=O)[C@H](C)/C=C/C(NC(=O)OCc1ccccc1)c1ccc(C(=O)OC)cc1 (some centres not stated),5%,-5%
COc1ccc2nc3c(nc2c1)C(=O)c1ccccc1-3,/,-6%
O=C(CSc1nnc(-c2ccccc2)o1)c1ccc2c(c1)OCCO2,-9%,4%
COc1ccc2nc(N3CCCCC3)c(C#N)cc2c1,3%,25µM*
CNCCCCCCCCSc1nc(C(C)C)ccc1C(=O)c1cccs1,27%,-6%[25.6 µM]
N#CC1=C(N)SC(N)=C(C#N)C1c1ccnc2ccccc12,?,4µM*
CCOC(=O)c1cc(-c2ccc(N)cc2)sc1N,-12%[2.29 µM],25µM*
CC(C)CC(C(=O)Nc1ccc2c(c1)OCCO2)N1C(=O)c2ccccc2C1=O (configuration not stated),1%,-5%
COc1ccc(NC(=O)Nc2cccs2)cc1OC,?,20µM*
CCC(CC)C(=O)NCc1ccc2c(c1)cc(C)n2C,-2%,-9%
CCN(CC)CCCn1c(-c2ccccc2)nc2c(N3CCOCC3)nc(C)nc21,7%,3%
CCN1CCN(C(=O)N[C@H](C(=O)N[C@@H]2C(=O)N3C(C(=O)O)=C(CSc4nnnn4C)CS[C@@H]23)c2ccc(O)cc2)C(=O)C1=O,4%[25.6 µM],11%[25.6 µM]
CCSC[C@@H](N)C(=O)O,2%[11.4 µM],0%[11.4 µM]
COc1ccc(-n2c(Cc3cccn3C)nnc2SCC(=O)N2CCCc3ccccc32)cc1,-9%,13µM*
Cc1ccc(NC(=S)NCCc2c[nH]c3ccccc23)cc1,25µM*,/
COc1ccccc1N1C(=O)c2ccccc2NC1c1ccncc1 (configuration not stated),-1%,20µM*
NC(=O)c1cccc2c3c([nH]c12)CCCC3,-10%,3.2µM*
COC(=O)c1ccc(Sc2ccccc2NS(=O)(=O)c2ccc(OC)cc2)nc1,9%[11.4 µM],/
CCCCCC[C@@H]([C@H](C)O)n1cnc2c(N)ncnc21,-2%,7%
CSc1nc(-c2ccco2)nn1S(=O)(=O)c1ccc(C)cc1,/,25µM*
Cc1nc(NCCO)c2nc(-c3ccccc3)n(CCN(C)C)c2n1,26%,32µM*
CN1CCN(c2ncc3nc(CCc4ccccc4)c(=O)n(C4CC4)c3n2)CC1,12%,-7%
CCCSC1=N/C(=C\C=C\c2ccco2)C(=O)S1,25µM*,2.5µM*

# Assay outcomes: PubChem BioAssay, National Center for Advancing Translational Sciences (NCATS)
